PubChem BioAssay AID1305 (SRMLSC, 2008)
The campaign covered roughly 1,200 compounds. Fewer than 10 were called active. Only a sample is shown. Values without a mark were called inactive. No rule for the calls is given here.

Test: 5-FOA growth of efflux-deficient control yeast, dose response, counter-screen for RAM network inhibitor project, S. cerevisiae, OD615 (AID 1305);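 also: plate controls were vehicle for no effect and reference inhibitor for full effect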
Conditions: S. cerevisiae efflux-deficient reporter strain, 5-FOA growth OD615, 2 days, active compounds read high; at 100 µM unless noted

| Structure (SMILES) | max inhibition |
| --- | --- |
| CCC(C)(C)c1ccc(Oc2ccc(NC(=O)COC(=O)C3=COCCO3)cc2)cc1 | 1.41% |
| Cc1ccccc1CSCCNC(=O)c1ccc(N(C)S(=O)(=O)c2ccccc2)cc1 | 3.2% |
| Fc1ccc(-n2c(Cc3ccccc3)nnc2SCc2nc(-c3ccc(Cl)cc3)no2)cc1 | 1.1% [setting not given] |
| COCCN(C(=O)C(C)C)c1nnc(-c2ccc(C(C)(C)C)cc2)s1 | 1.87% [at 50 µM] |
| COc1ccc(/C=C(\NC(=O)c2ccc(OCC(C)C)cc2)C(=O)OCc2ccco2)cc1 | 3.48% |
| O=C(COC(=O)/C(=C/c1cccs1)c1cccs1)NCc1ccccc1Cl | 1.81% [at 25 µM] |
| Cc1c(N=Nc2ccc(N(C)C)cc2)c(=O)n(-c2ccccc2)n1C | 20% |
| CN(C)S(=O)(=O)c1cccc(NC(=O)COC(=O)C2(c3ccccc3F)CCCC2)c1 | 1.8% [at 50 µM] |
| CCOC(=O)c1sc2nc(CSCC(=O)OCc3ccc(C(=O)OC)o3)[nH]c(=O)c2c1C | 2.47% [at 50 µM] |
| CCN=C1S/C(=C\c2cc(Br)ccc2OCC(=O)OCC)C(=O)N1CC | 3.82% [at 50 µM] |
| Cc1cccc(-n2c(SCC(=O)Nc3cccc(S(=O)(=O)NC4=NCCCCC4)c3)nc3ccccc3c2=O)c1C | 2.12% [setting not given] |
| c1ccc(-c2csc(N3CCc4ccccc4C3)n2)cc1 | 4.47% |
| O=C(COC(=O)/C=C/c1nc2ccccc2s1)Nc1ccccc1Oc1ccccc1 | 1.95% [at 1.563 µM] |
| O=C(OCc1ccc(Br)cc1)c1cccc(-c2nnc(-c3ccccc3)o2)c1 | 3.97% [at 50 µM] |
| CC(=O)c1c(Nc2ccccc2)sc(C(=O)c2ccccc2)c1C | 4.16% [at 50 µM] |
| CCCSc1nc(NCc2ccco2)c2c3c(sc2n1)COC(C)(CC)C3 (centres undefined) | 4.05% [at 50 µM] |
| Cc1ccc(NC2=C(Cl)C(=O)OC2OC(=O)c2ccccc2C)cc1 (centres undefined) | 1.91% [at 50 µM] |
| Cc1cc(C)cc(NC(=O)CSCc2cnn(-c3ccccc3)c2-n2cccc2)c1 | 6.62% |
| COC(=O)CCCCCN1C(=O)NC(c2ccc(-c3ccccc3)cc2)C(C(=O)OCc2ccccc2)=C1C (centres undefined) | 4.42% [at 25 µM] |
| O=C(NCc1ccccc1)C1=C[C@@H](c2ccc(C(F)(F)F)cc2)C[C@@H](OCc2ccc(CO)cc2)O1 | 3.48% |
| Cc1ccc(N=Nc2c(C)[nH]n(-c3ccccc3)c2=O)cc1 | 1.87% [at 50 µM] |
| COC(=O)c1sccc1NC(=O)c1csc2c1CCCC2 | 4.49% [at 25 µM] |
| CC(O)C(NS(=O)(=O)c1ccc(Cl)cc1)C(=O)OCc1cc([N+](=O)[O-])cc2c1OCOC2 (centres undefined) | 1.67% |
| COc1ccc(Cl)cc1NC(=O)NC(C)C(C)(C)C (centres undefined) | 1.97% [setting not given] |
| CCOC(=O)CC(=O)CSc1nc(-c2ccccc2)cc(-c2ccc(Cl)cc2)c1C#N | 1.73% [setting not given] |

| Structure (SMILES) | max inhibition |
| --- | --- |
| C=CCOC(=O)C1=C(C)NC(SCC(=O)OCC)=C(C#N)C1c1ccc(C)cc1 (centres undefined) | 4.12% |
| CCCCn1ccnc1C(=O)c1cccc(S(=O)(=O)N2c3ccccc3CC2C)c1 (centres undefined) | 3.37% |
| CN(c1ccccc1)c1ccc(/C=c2\s/c(=C(/C#N)C(=O)C(C)(C)C)n(Cc3ccco3)c2=O)cc1 | 4.2% [at 25 µM] |
| N/C(Cc1ccc([N+](=O)[O-])cc1)=N\OC(=O)COc1ccc2ccccc2c1 | 1.6% |
| COc1ccc(/C(C)=N/Nc2cc(C(F)(F)F)ccc2Cl)c(OC)c1 | 2.82% |
| Cc1cc2ccccc2n1CCNC(=O)COc1ccc2ccccc2c1 | 4.22% |
| N#C/C(=C\C1=C(N2CCOCC2)C(=C\c2ccccc2)/CC1)C(=O)Nc1ccccc1F | 1.39% [setting not given] |
| COc1ccc(O[C@H]2C=C[C@@H](c3ccccc3)O[C@@H]2CO/N=C/C[C@@H]2C=C[C@H](OC(C)=O)[C@@H](COC(C)=O)O2)cc1 | 1.15% [setting not given] |
| O=C(COC(=O)CCCNC(=O)c1ccc(Cl)cc1)Nc1cc(Cl)ccc1Cl | 3.65% |
| COc1c(Br)cc2c(C)c(C(=O)N3CCOCC3)oc2c1Br | 1.57% [setting not given] |
| CCC1C/C(=C/c2cccs2)C(=O)/C(=C/c2cccs2)C1 (centres undefined) | 6.29% |
| CCc1nc(Nc2ccc3nccnc3c2)c2oc3ccccc3c2n1 | 13.2% |
| Oc1c(Cl)cc(Cl)c(Cl)c1Cc1c(O)c(Cl)cc(Cl)c1Cl | 0.89% [setting not given] |
| O=C(CCC(=O)OCc1cccc(C(=O)Oc2ccccc2)c1)Nc1cccc2ccccc12 | 2.95% [at 12.5 µM] |
| O=C1/C(=C/c2ccc3c(c2)OCO3)CCC/C1=C\c1ccc2c(c1)OCO2 | 4.85% [at 50 µM] |
| CCOC(=O)CSC1=C(C#N)C(c2ccco2)C(C(=O)OCc2ccccc2)=C(C)N1 (centres undefined) | 1.67% |
| Cc1ccc(S(=O)(=O)c2c(N)n(C)c3nc4ccccc4nc23)cc1 | 4.57% |
| CCC(C(=O)OCC(=O)Nc1c(Cl)cc(Cl)cc1Cl)c1ccccc1 (centres undefined) | 2.14% [setting not given] |
| C=CCO/N=C(\C)c1c(O)c(C)c(-c2ccccc2)n(-c2ccccc2)c1=O | 3.26% |
| COc1ccc2c(c1)CCc1c(C(=O)N3CCc4ccccc4C3)noc1-2 | 1.6% [setting not given] |
| CCOc1ccc(CN(Cc2ccco2)C(c2cccs2)c2nnnn2C(C)(C)C)cc1 (centres undefined) | 4.45% |
| Cc1ccc(C(=O)/C=C/c2c(C)nn(-c3ccccc3)c2Cl)cc1 | 7.53% |
| CCCCC(C(=O)OCC(=O)c1ccc(OC)cc1)N1C(=O)c2ccccc2C1=O (centres undefined) | 4.61% |
| COc1ccc(C2C=C(c3ccc(Br)cc3)Nc3nc(NS(C)(=O)=O)nn32)cc1 (centres undefined) | 3.37% |
| CCCNC(=O)OC[C@H]1O[C@H](CCO/N=C/[C@@H](NS(=O)(=O)c2ccc(C)cc2)[C@H](C)/C=C/CC(=O)OC)C=C[C@@H]1Oc1ccc(OC)cc1 | 1.46% [at 50 µM] |

| Structure (SMILES) | max inhibition |
| --- | --- |
| Fc1ccc(CSc2nnc(-c3cc4c(s3)-c3ccccc3CC4)o2)cc1 | 4.57% |
| O=C(CSc1nc(-c2ccccc2)cs1)Nc1cccc([N+](=O)[O-])c1 | 3.34% |
| COc1ccc(OC)c(C2C3=C(N=c4s/c(=C\c5cccc(O)c5)c(=O)n42)c2ccccc2CC3)c1 (centres undefined) | 2.51% [setting not given] |
| CCCC(C(=O)n1nc(C)cc1C)C(NS(=O)(=O)c1ccc(C)cc1)c1ccccc1 (centres undefined) | 2.29% [at 1.563 µM] |
| O=C(NCc1ccccc1)[C@H]1C[C@@H]1[C@H](NP(=O)(c1ccccc1)c1ccccc1)c1ccccc1 | 2.82% |
| COC(=O)c1ccc(C2C(Oc3ccccc3C)C(=O)N2CCc2ccc(OC)c(OC)c2)cc1 (centres undefined) | 3.17% |
| CC1CCN(C(=S)c2ccc(-c3ccc(Cl)cc3Cl)o2)CC1 | 4.91% |
| COc1ccc(/C=C/C(=O)OCC(=O)Nc2cccc(Oc3ccccc3)c2)c(OC)c1 | 3.76% |
| COc1ccc(C)cc1NC(=O)C(Sc1ccccc1)c1ccccc1 (centres undefined) | 4.82% |
| NS(=O)(=O)c1ccc(NC(=S)NC(=O)c2cccc(Br)c2)cc1 | 2.4% [at 1.563 µM] |
| COc1ccc(C(=O)NC(=S)Nc2ccc(N3CCCC3)cc2)cc1OC | 1.3% [setting not given] |
| C=CCc1ccccc1OCC(=O)N/N=C/c1ccccc1OCC | 1.41% |
| Clc1ccccc1CSc1nnc(-c2ccco2)c(-c2ccco2)n1 | 7.87% |
| O=C(NCc1ccccc1)C1=C[C@@H](C2CCCCC2)C[C@@H](OCc2ccc(CO)cc2)O1 | 5.02% |
| CCOC(=O)c1c(C)nc2c(c1C)c(=O)oc1ccccc12 | 1.3% [at 25 µM] |
| Cc1cccc(N2CCN(C(=O)c3cnn4c(C(F)F)cc(-c5ccccc5)nc34)CC2)c1C | 2.51% |
| Cc1ccc(CCC(=O)Nc2ncc(Cc3cc(Cl)ccc3Cl)s2)o1 | 2.81% |
| O=C(CSCc1ccc(Br)cc1)Nc1ccc(S(=O)(=O)N2CCCCCC2)cc1 | 2.51% |
| COC(=O)CCSc1cc([N+](=O)[O-])cc2c1c(C1OCCS1)nn2-c1ccccc1 (centres undefined) | 4.89% [at 12.5 µM] |
| COc1ccc(OCCCn2cccc2/C=C2/C(=N)N3OC(C)=CC3=NC2=O)cc1 | 3.93% |
| O=[N+]([O-])c1ccc2oc(-c3cccc(O)c3)nc2c1 | 5.09% [at 25 µM] |
| CC(C)=CCCC1(C)C=Cc2c(ccc3c2[nH]c2cc(O)c(C)cc23)O1 (centres undefined) | 2.74% |
| Cc1ccc(C(=O)c2c(NC(=O)c3ccccc3)sc(C)c2C)cc1 | 2.97% [setting not given] |
| CSc1ccccc1-c1nnc(-c2ccc(Cl)cc2)o1 | 2.32% [at 50 µM] |
